Earlier results in PubChem BioAssay AID977610.
About 3,600 (100%) of roughly 3,600 compounds were called active. Cut-off not given; nearly all actives show Ki up to about 18000 µM. So high a share suggests a set chosen from earlier hits. Some of the results follow. Numbered stars: 1 amine (or outer) side, 2 acyl side, 3 side chain; on linkers, the order of the positions; unused ones are H or OH. Bridge positions count the residues as written; N and C are the ends. Where a SMILES comes first, the peptide text is derived from it. Square brackets hold non-standard residues; d marks the D form. Peptide text beside a SMILES is read from it. [ ]: non-standard residue; d: D form. The star is where a group is joined. X1 = C[C@@H](C(=O)[*:2])n1cc([C@@H]2CCCN2[*:1])nn1; Orn(CH(NH2)2) = NC(N)NCCC[C@H](N)C(=O)O; Cbz = O=C(OCc1ccccc1)*; Dap = NC[C@H](N)C(=O)O; Nlys = NCCCCNCC(=O)O

Experiment: PubChem AID 977610
Details: PDB protein-ligand complexes, literature Ki

Question: For `C[C@H](O[P+](O)(O)O)C(=O)O`, which Ki (protein: PHOSPHO-2-DEHYDRO-3-DEOXYHEPTONATE ALDOLASE DAH7PS, PDB entry 4umc) is on record?
Answer: 360000 nM (active)

Question: For `C[C@@H](O[P+](O)(O)O)C(=O)O`, which Ki (protein: PHOSPHO-2-DEHYDRO-3-DEOXYHEPTONATE ALDOLASE DAH7PS, PDB entry 4umb) is on record?
Answer: 99000 nM (active)

Question: For H-SRVPTSII-OH, which Ki (protein: CFTR Associated Ligand (CAL) PDZ domain, PDB entry 4jog) is on record?
Answer: 190000 nM (active)

Question: Which Ki (protein: CFTR Associated Ligand (CAL) PDZ domain, PDB entry 4jok) does the source give for H-NSRYPTSII-OH here?
Answer: 85300 nM (active)

Question: For H-RLPTSII-OH, which Ki (protein: CFTR Associated Ligand (CAL) PDZ domain, PDB entry 4jof) is on record?
Answer: 68000 nM (active)

Question: With H-SRFPTSII-OH as the molecule, how does the Ki (protein: CFTR Associated Ligand (CAL) domain, PDB entry 4joj) read?
Answer: 110000 nM (active)

Question: Which Ki (protein: E3 ubiquitin-protein ligase Mdm2, PDB entry 4mdn) does the source give for `CC(C)(C)NC(=O)[C@@]1(c2c(C(=O)O)[nH]c3cc(Cl)ccc23)N2C(=O)[C@]21c1ccc(OCc2ccc(Cl)cc2)cc1` here?
Answer: 600 nM (active)

Question: With `CC(C)(C)NC(=O)[C@@H]1C[C@@H]2CCCC[C@@H]2CN1C[C@@H](O)[C@H](C[C@@H]1C=CCCC1)NC(=O)[C@H](CC(N)=O)NC(=O)C1=CCc2ccccc2N1` as the molecule, how does the Ki (protein: Protease PRG48T/L89M, PDB entry 4qgi) read?
Answer: 125000 nM (active)

Question: For `Nc1nc2c(ncn2[C@H]2CCN(C(=O)C[P+](O)(O)O)C2)c(=O)[nH]1`, which Ki (protein: Xanthine phosphoribosyltransferase, E. coli XGPRT, PDB entry 4jit) is on record?
Answer: 230 nM (active)

Question: With `Nc1nc2c(ncn2CC(COC[P+](O)(O)O)COC[P+](O)(O)O)c(=O)[nH]1` as the molecule, how does the Ki (protein: hypoxanthine-guanine phosphoribosyltransferase, PDB entry 4ijq) read?
Answer: 30 nM (active)

Question: Which Ki (protein: Xanthine phosphoribosyltransferase, E. coli XGPRT, PDB entry 4jls) does the source give for `Nc1nc2c(ncn2[C@H]2CN(C(=O)C[P+](O)(O)O)C[C@H]2O)c(=O)[nH]1` here?
Answer: 2200 nM (active)

Question: With `O=C(O)CC1(CC(=O)N2CCN(C(c3ccccc3)c3ccccc3)CC2)CCCC1` as the molecule, how does the Ki (protein: Dehydrosqualene synthase, PDB entry 3tfn) read?
Answer: 270 nM (active)

Question: For `CO[C@H]1CC[C@H](OC)[C@@H](NC(=O)CN2CCN(Cc3ccc4c(c3)OCO4)CC2)C1`, which Ki (protein: E. coli beta-Glucuronidase, PDB entry 4jhz) is on record?
Answer: 957 nM (active)

Question: For `NCCCC[C@H](NC(=O)Cc1ccc(Cl)c(Cl)c1)C(=O)N[C@@H](CCCCN)C(=O)NCC1CCC(NC(N)N)CC1` (stereo not given in full), which Ki (protein: SERINE PROTEASE SUBUNIT NS2B, SERINE PROTEASE NS3, PDB entry 2yol) is on record?
Answer: 130 nM (active)

Question: With `Cn1nc(N)c2c[n+]([C@@H]3O[C@H](CO[P+](O)(O)O)[C@@H](O)[C@H]3O)c3nc[nH]c1c23` as the molecule, how does the Ki (protein: Deoxyribonucleoside 5'-monophosphate N-glycosidase (D69N mutation), PDB entry 4fyh) read?
Answer: 14000 nM (active)

Question: For `N#Cc1cccc(Cn2cc(NC(=O)c3n[nH]c4ccccc34)cn2)c1`, which Ki (protein: Tyrosine-protein kinase ITK, PDB entry 4pp9) is on record?
Answer: 43 nM (active)

Question: Which Ki (protein: DNA gyrase subunit B, PDB entry 4gee) does the source give for `CCc1[nH]c2nc(Oc3cncnc3)nc(N3C[C@@H]4C(N)[C@@H]4C3)c2c1Cl` (stereo not given in full) here?
Answer: 1 nM (active)

Question: Which Ki (protein: Peptidyl-prolyl cis-trans isomerase FKBP51, PDB entry 4w9o) does the source give for `COc1ccc(OCCN2C[C@H]([C@@H](O)CO)[C@H]3CCC[C@@H](C2=O)N3S(=O)(=O)c2cc(Cl)cc(Cl)c2)cc1OC` here?
Answer: 17 nM (active)

Question: Which Ki (protein: Peptidyl-prolyl cis-trans isomerase FKBP51, PDB entry 4w9p) does the source give for `COc1ccc(OCCN2C[C@H]([C@H](O)CO)[C@H]3CCC[C@@H](C2=O)N3S(=O)(=O)c2cc(Cl)cc(Cl)c2)cc1OC` here?
Answer: 16 nM (active)

Question: Which Ki (protein: E. coli sliding clamp, DNA polymerase III subunit beta, PDB entry 4n99) does the source give for `O=C(O)c1cc2[nH]c3ccccc3c2cc1Cl` here?
Answer: 216000 nM (active)

Question: With `Cc1ccc(CSc2nc3c(c(=O)[nH]2)CCC3)cc1` as the molecule, how does the Ki (protein: Matrix metalloproteinase-13, PDB entry 4l19) read?
Answer: 800 nM (active)

Question: Which Ki (protein: bovine seminal ribonuclease, PDB entry 1n3z) does the source give for `O=c1ccn([C@@H]2O[C@H](CO)[C@@H](O[P+](O)(O)O)[C@H]2O)c(=O)[nH]1` here?
Answer: 63200 nM (active)

Question: Which Ki (protein: Glycogen phosphorylase, muscle form, PDB entry 3t3d) does the source give for `O=c1ccn([C@@H]2O[C@H](CO)[C@@H](O)[C@H](O)[C@H]2O)c(=O)[nH]1` here?
Answer: 12400 nM (active)

Question: Which Ki (protein: Mt orotidine 5'-monophosphate decarboxylase (OMPDC) K72A mutant, PDB entry 2zz2) does the source give for `N#C[C@H]1CC(=O)NC(=O)N1[C@@H]1O[C@H](CO[P+](O)(O)O)[C@@H](O)[C@H]1O` here?
Answer: 29000 nM (active)

Question: For `Cc1cc(=O)[nH]c(=O)n1[C@@H]1O[C@H](CO[P+](O)(O)O)[C@@H](O)[C@H]1O`, which Ki (protein: Orotidine 5'-phosphate decarboxylase, PDB entry 3wjw) is on record?
Answer: 134000 nM (active)

Question: Which Ki (protein: D312N mutant of human orotidyl-5'-monophosphate decarboxylase, PDB entry 3ex6) does the source give for `O=c1ccn([C@@H]2O[C@H](CO[P+](O)(O)O)[C@@H](O)[C@H]2O)c(=O)[nH]1` here?
Answer: 220000 nM (active)

Question: What about the Ki (protein: Mt orotidine 5'-monophosphate decarboxylase (OMPDC), PDB entry 3g1d) of the same molecule?
Answer: 330000 nM (active)

Question: And the Ki (protein: orotidine 5'-monophosphate decarboxylase from P.falciparum, PDB entry 2za3)?
Answer: 210000 nM (active)

Question: For `O=c1cnn([C@@H]2O[C@H](CO[P+](O)(O)O)[C@@H](O)[C@H]2O)c(=O)[nH]1`, which Ki (protein: Methanothermobacter thermautotrophicus ODCase mutant K42A, PDB entry 1km3) is on record?
Answer: 12400 nM (active)

Question: What about the Ki (protein: orotidine 5'-monophosphate decarboxylase from Saccharomyces cerevisiae (D91N), PDB entry 3gdt) of the same molecule?
Answer: 64 nM (active)

Question: What does the source list for `CC(C)(C)OC(=O)N[C@H](C(=O)NO)c1ccc(-n2cccn2)cc1`?
Answer: Ki (protein: M1 family aminopeptidase A-M1, PDB entry 4r5t): 800 nM (active); Ki (protein: M17 leucyl aminopeptidase A-M17, PDB entry 4r6t): 30 nM (active)

Question: With `CC(C)(C)C(=O)N[C@@H](C(=O)NO)c1ccc(-n2cccn2)cc1` as the molecule, how does the Ki (protein: M1 family aminopeptidase A-M1, PDB entry 4r5v) read?
Answer: 700 nM (active)

Question: Which Ki (protein: P2Y12R, PDB entry 4ntj) does the source give for `CCOC(=O)c1cc(C#N)c(N2CCC(C(=O)NS(=O)(=O)Cc3ccccc3)CC2)nc1C` here?
Answer: 43.9 nM (active)

Question: For `CC(C[P+](O)(O)O)C(=O)O` (stereo not given), which Ki (protein: PHOSPHO-2-DEHYDRO-3-DEOXYHEPTONATE ALDOLASE DAH7PS, PDB entry 4uma) is on record?
Answer: 3900 nM (active)

Question: For `CC(C)C[C@H](NC(=O)OCc1ccccc1)C(=O)N[C@@H](Cc1ccccc1)C(=O)N[C@H](C=O)CCC(=O)N(C)C` (Cbz-Leu-Phe-Glu(NMe2)-aldehyde), which Ki (protein: Genome polyprotein, PDB entry 4imz) is on record?
Answer: 120 nM (active)

Question: Which Ki (protein: Genome polyprotein, PDB entry 4inh) does the source give for `CC(C)C[C@H](NC(=O)[C@H](C)NC(=O)OCc1ccccc1)C(=O)N[C@@H](CCC(=O)N(C)C)C(=O)O` (Cbz-Ala-Leu-Glu(NMe2)-OH) here?
Answer: 560 nM (active)

Question: With `CC(=O)NC[C@@H](C=O)NC(=O)[C@H](Cc1ccccc1)NC(=O)[C@H](CC(C)C)NC(=O)OCc1ccccc1` (Cbz-Leu-Phe-[Dap](Ac)-aldehyde) as the molecule, how does the Ki (protein: 3C-like protease, PDB entry 4imq) read?
Answer: 1500 nM (active)

Question: Which Ki (protein: Factor VII, PDB entry 4ish) does the source give for `COc1cc([C@@H]2Nc3ccc(C(N)N)cc3[C@H]3c4ccccc4C[C@H]32)c(-c2ccc(C(=O)O)cc2)cc1O` here?
Answer: 1.9 nM (active)

Question: For `CC(=O)N[C@H]1CNC[C@H](O)[C@@H](O)[C@@H]1O`, which Ki (protein: Beta-hexosaminidase 1, PDB entry 4mss) is on record?
Answer: 400 nM (active)

Question: For `COc1cc2c(c(OC)c1OC)-c1ccc(OC)c(=O)cc1[C@@H](NC(C)=O)CC2`, which Ki (protein: Tubulin, PDB entry 4o2b) is on record?
Answer: 1800 nM (active)

Question: With `NCCCC[C@@H]1NC(=O)[C@H](CCC(N)=O)NC(=O)[C@H](Cc2ccc(O)cc2)NC(=O)[C@@H](NC(=O)[C@H](Cc2cccc3ccccc23)NC(=O)[C@H](CCCNC(N)N)NC(=O)[C@@H](N)CCCNC(N)N)CSSC[C@@H](C(=O)N[C@@H](CCCNC(N)N)C(=O)NCC(=O)N2CCC[C@@H]2C(=O)O)NC(=O)[C@H](CCCNC(N)=O)NC(=O)[C@H](CCCNC(N)N)NC(=O)[C@H](Cc2ccc(O)cc2)NC(=O)[C@@H]2CCCN2C(=O)[C@H]2CCCN2C1=O` as the molecule, how does the Ki (protein: C-X-C chemokine receptor type 4, Lysozyme Chimera(CXCR4-3), PDB entry 3oe0) read?
Answer: 2.5 nM (active)

Question: Which Ki (protein: bovine CATIONIC TRYPSIN, PDB entry 4abi) does the source give for `CC[C@H](C)[C@@H]1NC(=O)[C@H](C)n2cc(nn2)[C@@H]2CCCN2C(=O)[C@H]([C@@H](C)CC)NC(=O)[C@H](CO)NC(=O)[C@H](CCCCN)NC(=O)[C@H]([C@@H](C)O)NC(=O)[C@@H](NC(=O)[C@H](CCCNC(N)N)NC(=O)CN)CSSC[C@@H](C(=O)N[C@@H](Cc2ccccc2)C(=O)O)NC1=O` (H-G[Orn(CH(NH2)2)]CTKSI[X1]ICF-OH; disulfide 3-10) here?
Answer: 6.3 nM (active)

Question: For `CC[C@H](C)[C@@H]1NC(=O)[C@@H]2CCCN2C(=O)[C@@H]2CCCN2C(=O)[C@H]([C@@H](C)CC)NC(=O)[C@H](CO)NC(=O)[C@H](CCCCN)NC(=O)[C@H]([C@@H](C)O)NC(=O)[C@@H]2CSSC[C@H](NC1=O)C(=O)N[C@@H](Cc1ccccc1)C(=O)N1CCC[C@H]1C(=O)N[C@@H](CC(=O)O)C(=O)NCC(=O)N[C@@H](CCCNC(N)N)C(=O)N2`, which Ki (protein: bovine ?-trypsin, PDB entry 1sfi) is on record?
Answer: 0.1 nM (active)

Question: For `CC[C@H](C)[C@@H]1NC(=O)[C@@H]2CCCN2C(=O)[C@@H]2CCCN2C(=O)[C@H]([C@@H](C)CC)NC(=O)[C@H](CO)NC(=O)CN(CCCCN)C(=O)[C@H]([C@@H](C)O)NC(=O)[C@@H](NC(=O)[C@H](CCCNC(N)N)NC(=O)CN)CSSC[C@@H](C(=O)N[C@@H](Cc2ccccc2)C(=O)O)NC1=O` (H-G[Orn(CH(NH2)2)]CT[Nlys]SIPPICF-OH; disulfide 3-11), which Ki (protein: Cationic trypsin, PDB entry 4hgc) is on record?
Answer: 0.1 nM (active)
